# In the supplement of paper PMC12669032:
# Unmarked numbers belong to inactive results.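 Rule for the calls: active = AUC reduced over 20% with Padj below 0.05 in at least 2 of 3 replicates; inactive = otherwise.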
# Experiments:
# Experiment in all cases: growth AUC relative to DMSO control (median of replicates) (fraction); higher = more growth (less inhibition), active = hit call of the paper
# Conditions in all cases: 20 µM; 24 h
# [1] = system: Akkermansia muciniphila
# How it was run: (§1)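 Hourly OD600 readings over 24 h tracked anaerobic gut bacterial monocultures grown at 37 °C in mGAM from OD600 0.05 with 20 µM compound (1% DMSO). After the minimum OD was set to 0, area under the growth curve was normalised to the plate median of solvent-only wells, or to row and column medians on the industrial chemical plate. Values are medians of three biological replicates grown on separate days.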
# [2] = system: Bacteroides caccae
# How it was run: as §1
# [3] = system: Bacteroides clarus
# How it was run: as §1
# [4] = system: Bacteroides dorei
# How it was run: as §1
# [5] = system: Bacteroides stercoris
# How it was run: as §1
# [6] = system: Bacteroides thetaiotaomicron
# How it was run: as §1
# [7] = system: Bacteroides uniformis
# How it was run: as §1
# [8] = system: Bifidobacterium longum subsp. longum
# How it was run: as §1
# [9] = system: Clostridium difficile
# How it was run: as §1
# [10] = system: Collinsella aerofaciens
# How it was run: as §1
Structure (SMILES),growth AUC [1],growth AUC [2],growth AUC [3],growth AUC [4],growth AUC [5],growth AUC [6],growth AUC [7],growth AUC [8],growth AUC [9],growth AUC [10]
CCCN(CC)CC1COC2(CCC(C(C)(C)C)CC2)O1 (stereo not given),0.871,0.99,0.952,1.07,0.87,1.02,1.04,0.79,0.985,0.981
CC(C)=CC1C(C(=O)OCc2coc(Cc3ccccc3)c2)C1(C)C (stereo not given),0.878,0.995,0.943,1,0.965,0.973,0.988,0.899,1.02,0.936
CC1(C)[C@H](C(=O)O[C@H](C#N)c2cccc(Oc3ccccc3)c2)[C@@H]1/C=C\C(=O)OC(C(F)(F)F)C(F)(F)F,0.955,1.01,0.976,1.02,0.92,1.03,1.01,0.931,1.03,1.07
CCOP(=S)(OCC)SCn1c(=O)oc2cc(Cl)ccc21,0.99,0.921,0.94,0.936,0.831,0.945,0.927,0.943,0.978,0.991
O=C(O)CCl,0.94,0.966,0.991,0.982,1.07,1,0.947,0.938,0.995,0.976
Fc1ccc(C2(Cn3cncn3)OC2c2ccccc2Cl)cc1 (stereo not given),0.955,1.01,0.93,0.956,1.02,0.941,0.953,0.935,0.995,0.99
c1ccc2c(c1)-c1cccc3cccc-2c13,0.967,0.969,0.997,0.999,0.98,0.963,0.996,0.857,1.02,0.93
N#Cc1nn(-c2c(Cl)cc(C(F)(F)F)cc2Cl)c(N)c1SC(F)(F)F,1.01,0.941,0.858,0.899,1.14,0.953,0.928,1.09,0.909,0.942
CCNC(=O)NC(=O)/C(C#N)=N/OC,0.998,1,1,0.983,1.08,1,0.956,0.901,0.965,1.07
COC(=O)[C@@H](C)N(C(=O)Cc1ccccc1)c1c(C)cccc1C,0.957,0.968,0.98,0.964,0.954,0.93,0.897,1.01,0.998,1.03
CC(C)(COCc1cccc(Oc2ccccc2)c1)c1ccc(OC(F)(F)Br)cc1,0.955,0.982,0.973,1.01,1.04,0.976,1.02,0.966,1.01,0.953
CCOC(=O)OC1=C(c2cc(C)ccc2C)C(=O)NC12CCC(OC)CC2 (stereo not given),0.953,1,0.995,0.996,1.04,0.971,0.982,0.996,0.977,0.997
CC1COC(Cn2cncn2)(c2ccc(Oc3ccc(Cl)cc3)cc2Cl)O1 (stereo not given),1.03,0.868,0.898,0.91,1.12,0.854,0.839,0.938,0.881,0.977
O=[N+]([O-])C(Br)(CO)CO,0.966,0.987,1.01,1.03,1.01,0.962,0.976,0.991,0.996,1.01
COP(=O)(OC)O/C(C)=C/C(=O)N(C)C,1.15,1.01,0.988,0.993,1.02,0.988,1.02,0.989,0.987,0.996
COCCN(C(=O)CCl)c1c(C)cccc1C,0.91,0.969,0.967,1.02,0.967,0.989,0.973,0.851,1,1.02
CCOP(=S)(OCC)SCS(=O)C(C)(C)C (stereo not given),0.905,0.997,1.02,0.944,1.08,1.02,0.989,1.02,1,0.987
COC(=O)COc1cc(Cl)c(Cl)cc1Cl,0.868,1.01,0.952,1,1.01,0.97,0.966,0.906,1.01,1
CCCSP(=S)(OCC)Oc1ccc(Cl)cc1Cl (stereo not given),1.06,0.796,1.05,0.98,1.41,0.961,1.01,1.07,1.05,0.965

Structure (SMILES),growth AUC [1],growth AUC [2],growth AUC [3],growth AUC [4],growth AUC [5],growth AUC [6],growth AUC [7],growth AUC [8],growth AUC [9],growth AUC [10]
CC(C)(C)c1ccc(CCOc2ncnc3ccccc23)cc1,1.16,0.952,0.973,0.921,0.872,0.975,0.944,0.996,0.98,0.943
CCOP(=S)(Oc1ccc([N+](=O)[O-])cc1)c1ccccc1 (stereo not given),1.06,0.961,1.02,0.972,1.11,1.01,0.919,1.02,1.03,0.996
ClC(Cl)=C(c1ccc(Cl)cc1)c1ccc(Cl)cc1,1.1,0.933,0.961,0.953,1.18,0.956,1.01,1.05,0.969,0.842
O=C(Cc1ccccc1)N/C(=N\OCC1CC1)c1c(C(F)(F)F)ccc(F)c1F,1.23,0.936,0.965,0.945,0.852,0.959,0.912,0.975,0.957,0.915
CCC/C(=N\OCC)C1=C(O)CC(CC(C)SCC)CC1=O (stereo not given),0.936,1.01,0.989,1.02,0.974,0.992,1.01,0.85,1.01,1.01
C[C@@H](Oc1ccc(Oc2ccc(C(F)(F)F)cn2)cc1)C(=O)O,1.08,1.04,1.02,1.02,1.05,1.02,0.995,0.985,1.02,0.957
COc1cc(OC)nc(NC(=O)[N-]S(=O)(=O)c2ncccc2OCC(F)(F)F)n1.[Na+],1.07,0.973,0.982,0.995,0.888,0.77 (active),1.02,1.07,1,1
CC(C)C1(C)N=C(c2ncccc2C(=O)O)NC1=O (stereo not given),0.976,0.918,1.01,0.761,1.17,0.974,1.02,1,0.991,0.978
CCOCN(C(=O)CCl)c1c(C)cccc1CC,0.969,1.01,0.995,1.04,1,0.967,0.968,0.986,0.983,1.03
CCCOCC(=Nc1ccc(Cl)cc1C(F)(F)F)n1ccnc1,1.03,0.955,0.919,0.982,1.16,0.934,0.913,1.03,0.922,0.941
C=CCC1=C(C)C(OC(=O)C2C(C=C(C)C)C2(C)C)CC1=O (stereo not given),1.05,0.994,1,0.97,0.832,0.968,0.98,0.963,1,0.957
O=C1C[C@@H]2OCC=C3CN4CC[C@]56c7ccccc7N1[C@H]5[C@H]2[C@H]3C[C@H]46,0.985,0.968,0.998,0.93,0.898,0.964,1.01,1.09,0.972,0.942
Oc1cc(Cl)cc(Cl)c1,1.04,1.01,1,0.996,1.08,0.917,1.01,0.998,1,1.01
CC(C)CC(C)c1sccc1NC(=O)c1cn(C)nc1C(F)(F)F (stereo not given),0.99,0.967,0.94,1.02,1.07,0.938,0.942,1.02,1,0.99
CON(C)C(=O)Nc1ccc(Cl)c(Cl)c1,0.949,1.05,1,1.04,0.954,1,1,0.953,0.999,1.06
CCCOC(=O)c1ccccc1C(=O)OCCC,1.16,1.04,1.03,0.983,1.18,0.992,0.989,1.05,0.999,1.01
CCCCC(O)(Cn1cncn1)c1ccc(Cl)cc1Cl (stereo not given),0.965,0.944,0.96,0.97,1.22,0.92,0.971,1.02,0.92,1
CCC(C)(NC(=O)c1cc(Cl)c(C)c(Cl)c1)C(=O)CCl (stereo not given),0.877,0.949,0.895,0.967,0.86,0.908,0.861,0.953,0.496 (active),1
C/C(=N\NC(=O)Nc1cc(F)cc(F)c1)c1ncccc1C(=O)[O-].[Na+],1.33,1,1.01,0.77,1.05,1.01,0.946,0.987,1,0.965

Structure (SMILES),growth AUC [1],growth AUC [2],growth AUC [3],growth AUC [4],growth AUC [5],growth AUC [6],growth AUC [7],growth AUC [8],growth AUC [9],growth AUC [10]
CCNS(=O)(=O)C(F)(F)C(F)(F)C(F)(F)C(F)(F)C(F)(F)C(F)(F)C(F)(F)C(F)(F)F,0.945,0.986,0.906,1.02,0.896,0.993,0.966,0.905,1.04,1.13
CO/N=C(/C1=NOCCO1)c1ccccc1Oc1ncnc(Oc2ccccc2Cl)c1F,0.963,0.987,0.957,0.938,0.941,0.961,0.963,0.845,0.948,1.02
CCCN(CCC)C(=O)SCc1ccccc1,1.04,0.994,0.996,0.976,1.13,0.972,0.985,0.967,0.987,0.998
O=C(O)COc1cc(Cl)c(Cl)cc1Cl,0.934,1.02,0.954,1.01,0.978,0.985,1.01,0.708,1.01,1.07
CC(C)[C@H](C(=O)O[C@H](C#N)c1cccc(Oc2ccccc2)c1)c1ccc(Cl)cc1,1.1,0.99,0.979,1.04,0.778,1.01,1.02,0.917,1,0.921
CC(C)=CC1C(C(=O)OCN2C(=O)C3=C(CCCC3)C2=O)C1(C)C (stereo not given),0.932,0.916,0.924,0.976,0.877,0.965,0.97,0.741,0.959,0.955
CSC1=N[C@@](C)(c2ccccc2)C(=O)N1Nc1ccccc1,1.05,0.978,0.967,0.985,1.26,0.961,0.986,1.04,0.997,0.99
CCSCc1ccccc1OC(=O)NC,0.874,1.01,0.972,0.995,0.992,0.967,0.973,0.967,0.972,1
Cc1cc(Cl)ccc1N=CN(C)C.Cl,1.06,0.997,1.01,1.03,0.972,1.01,0.982,1.03,1.04,0.978
CC(C)N(Cc1ccccc1)C(=O)C(C)(C)C,1.11,0.928,0.976,0.936,0.958,0.98,0.999,1.04,0.937,0.92
FC(F)C(F)(F)OCC(Cn1cncn1)c1ccc(Cl)cc1Cl (stereo not given),0.949,0.967,0.921,0.924,0.957,0.921,0.957,0.967,0.985,0.93
CC(Oc1cc(Cl)c(Cl)cc1Cl)C(=O)O (stereo not given),0.958,1,0.949,0.979,0.973,0.99,0.987,0.787,1.02,1.01
O=C(O)c1ccc(Cl)nc1,0.953,0.985,1.02,0.985,1.08,1.01,1.04,0.902,1.03,0.999
CCCCCCCCCc1ccc(O)cc1,1.02,1.03,0.739 (active),1.01,0.0469 (active),1.01,0.289 (active),0.929,1.03,0.925
COCC(=O)N(c1c(C)cccc1C)N1CCOC1=O,0.966,0.969,0.945,1,0.978,0.99,1,0.963,0.983,0.997
C[C@@H](Oc1ccc(Oc2ncc(C(F)(F)F)cc2Cl)cc1)C(=O)O,0.971,0.97,0.964,0.942,1.02,0.992,0.975,0.912,0.99,0.994
COC(=O)C(Cl)Cl,1,0.968,0.992,1,1.06,1.02,0.971,0.957,0.997,0.991
CC(CCl)OP(=O)(OC(C)CCl)OC(C)CCl (mixture of isomers),1.14,1,0.998,0.973,0.994,1,0.958,1.05,1.02,0.951
CNC(=O)O/N=C(\C)C(C)S(C)(=O)=O (stereo not given),1.15,0.99,1.01,0.969,0.931,1.03,1.01,1.27,0.98,0.953
